Most compounds without a hit are left out; they make up all but 1% or so of the library.
IP6K1 inhibitor: IP6K1 kinase inhibition. IP6K1 kinase, ADP-Glo luminescence, 2 h; stronger effect = lower value. Q92551. AID 1645851. 140,000 tested, 0.81% active. activity change, % (series mostly up to about 58 µM); in the data active = activity change below about -25%
Target sequence (Q92551 whole entry, looked up): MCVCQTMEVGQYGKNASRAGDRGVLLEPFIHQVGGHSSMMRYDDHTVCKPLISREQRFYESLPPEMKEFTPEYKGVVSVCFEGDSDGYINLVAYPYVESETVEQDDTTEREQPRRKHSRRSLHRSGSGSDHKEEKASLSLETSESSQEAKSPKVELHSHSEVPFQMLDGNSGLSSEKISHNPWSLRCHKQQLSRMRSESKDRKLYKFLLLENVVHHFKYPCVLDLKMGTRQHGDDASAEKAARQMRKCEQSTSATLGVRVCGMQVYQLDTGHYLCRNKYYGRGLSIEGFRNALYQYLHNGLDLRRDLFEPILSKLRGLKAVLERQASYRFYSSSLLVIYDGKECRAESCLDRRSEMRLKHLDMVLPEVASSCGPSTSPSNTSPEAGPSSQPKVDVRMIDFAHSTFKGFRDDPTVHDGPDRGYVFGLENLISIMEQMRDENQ
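ADP-Glo luminescence measures ADP made by human IP6K1 during a 2 h RT reaction with ATP/IP6 (mix at 1.3 mM/130 uM); top library doses 57.5 and 19.1 uM final.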
SNCA expr inhib: reduces expression of the alpha-synuclein gene. HEK-293 SNCA-luciferase knock-in, luminescence, 24 h. Potency, µM (titrated, usually from 57.2 µM), hits mostly inhibitors. 140,000 tested, 0.17% active; note: nearly all actives have a fitted effect of over 45% in size
HEK293 viab: cell viability loss counter-screen; HEK-293-SNCA-luc viability, GF-AFC fluorescence, 24 h; Potency, µM (titrated, usually from 57.1 µM), actives largely listed as cytotoxic; 150,000 tested, 0.12% active; note: nearly all actives have a fitted effect of over 30% in size
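Cytotoxicity counterscreen: after 24 h compound treatment of genome-edited SNCA-luciferase HEK-293 cells, live-cell protease substrate GF-AFC read by fluorescence after 30 min; activity scaled between DMSO (0%) and medium-only (-100%), curves Hill-fitted.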
GPT2 inh: GPT2 alanine aminotransferase inhibition; Recombinant GPT2, coupled pyruvate oxidase/HRP Amplex Red fluorescence; 100,000 tested, 0.25% active; AID 1671188; Potency, µM (series often up to 57.7 µM), most hits filed as inhibitors; note: nearly all actives have a fitted effect of over 60% in size
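GPT2 10ng/uL, a-KG 250uM, L-Ala 2mM, HEPES pH7.5 + 0.0001% Tween; 30 min RT. Then Amplex mix (PO/HRP/ThPP), 30 min RT dark, fluorescence. AOA 50uM used as positive control.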
IP6K1 inh cnf: human IP6K1 inhibition, confirmatory; shares compounds with IP6K1 inhibitor; recombinant IP6K1 kinase, ADP-Glo luminescence, 2 h; Potency, µM (highest dose often 49 µM), usual class: inhibitors; 1,200 tested, 13% active; AID 1645852; note: nearly all actives have a fitted effect of over 65% in size
Hits are given with their value; - = inactive; ? = inconclusive; . = not tested or not shown; ! = not confirmed by another sample; [ ] = dose if it differs, or a comment. Unless noted, calls come from the whole dose curve; as a rule, active = well fitted curve in the direction sought with a large enough effect; inconclusive = small, poorly fitted or top-dose-only effect, or another doubt; inactive = no such curve, though single readings can be large; an effect the other way counts as inactive or inconclusive.

SMILES	IP6K1 inhibitor	SNCA expr inhib	HEK293 viab	GPT2 inh	IP6K1 inh cnf
CCc1nc2ccccc2n1CCCCOc1ccccc1C	-29.5	?	-	.	-
O=C1NC(=O)/C(=C/c2ccc3c(c2)OC(F)(F)O3)S1	-37	-	-	-	?
Clc1ccc(-c2cc3c(cn2)CN(Cc2ccncc2)CCN3)cc1	-26.9	-	-	-	-
Cc1cc(NC(=O)c2cc(-c3ccc[nH]3)n[nH]2)ccc1F	-	-	-	-	.
O=C(Nc1ccc(I)cc1)c1cc(-c2ccc[nH]2)n[nH]1	-	-	-	-	?
NC(=O)CSc1oc(-c2ccco2)nc1S(=O)(=O)c1ccc(Cl)cc1	-	-	-	.	.
C=CCN(Cc1nc(-c2ccccc2)no1)Cc1nccn1C	-38.0	-	-	-[11.5 µM]	-
CN(Cc1ccc2nsnc2c1)Cc1cc2n(n1)CCCNC2	-25.0	-	-	-	-
COc1ccc(C)cc1NC(=O)N1c2ccccc2CC1c1nc(C2CC2)no1 (stereo unspecified)	-	?	-	-	.
c1cncc(Cc2noc(C3CN(Cc4ccsc4)C3)n2)c1	-	-	-	-	.
Cn1cnc2cc(-c3ccc(F)cc3)cc(C(=O)NCCc3cnc[nH]3)c21	-31	-	-	-	?
COc1cccc(C(=O)N2CCC(N3C(=O)c4c(c(C)nn4-c4ccccc4)C3C)CC2)c1 (stereo unspecified)	-	.	.	.	.
C=CCOc1c(OC)ccc2c1CN(CC)C(=O)CCN2CC(O)COc1ccc(OC)cc1 (stereo unspecified)	-	.	.	.	.
O=C(C1CCCN1[S+](=O)([O-])c1cccs1)N1CCC(c2nc3ccncc3[nH]2)CC1 (stereo unspecified)	-	-	-	-	.
Oc1ccc(NCc2ccc(OCc3ccccc3Cl)cc2)cc1	-28	-	?	.	?
OCCNc1ncnc2ccc(-c3cccc(O)c3)cc12	-	-	-	-	.
Nc1nc2c(s1)C(c1cccc(F)c1)CC(=O)N2 (stereo unspecified)	-31	-	-	?	?
Cc1cc(C)n(CCC(=O)N2Cc3ccccc3OC3(CCN(C(C)C)CC3)C2)n1	-	-	-	-	.
Cc1ccccc1Cn1cc(CCC(=O)NCc2cccc(Br)c2)c2ccccc21	-29	-	?	.	-
CO[C@H]1C(=O)N(C2CCN(C(=O)Cc3cccc(F)c3)CC2)[C@H]1c1ccncc1	-	-	-	-	.
CN1Cc2ncnc(NCC3CC3)c2CN(c2ccc(Cl)cc2)C1=O	-	-	-	-	.
COc1cc(OC)c(C(=O)N2CCCC[C@H](N(C)C)C2)cc1OC	-	-	-	-	.
Cc1ccc(NC(=O)NCc2c(-n3cccc3)sc3c2CCCC3)c(Cl)c1	-27	-	-	.	-
Cc1c(NC(=O)c2sc3c([N+](=O)[O-])cccc3c2Cl)cccc1-c1nc2ccccc2o1	-28	-	-	.	-
COc1cccc(CNC(=O)Nc2cc(C(=O)NCc3cccc(F)c3)ccc2N2CCCC2)c1	-25.6	-	?	.	-
SMILES	IP6K1 inhibitor	SNCA expr inhib	HEK293 viab	GPT2 inh	IP6K1 inh cnf
O=S(=O)(O)c1ccc2cc(N=Nc3cc(S(=O)(=O)O)c4cccnc4c3O)ccc2c1	-52	?	?	-	?
CC(C)CNC(=O)c1ccnc(-c2nnc3ccc(Nc4ccccc4)nn23)c1	-28.0	-	-	-	?
NC(=O)Cc1c[nH]c2ncc(-c3cccc(CO)c3)cc12	-27	-	-	-	?
CCOc1ccc(C2C(C(=O)OC)=C(C)NC3=C2C(=O)c2ccccc23)cc1OC (stereo unspecified)	-27	-	?	.	?
CCN(CC)S(=O)(=O)c1ccc2c(c1)N(CC(=O)N1CCN(c3ccc(F)cc3)CC1)C(=O)CO2	-	-	?	.	.
O=C(O)c1ccccc1Nc1cccc(C(F)(F)F)c1	-31.3	-	-	-	?
COc1cccc(-c2noc(Nc3ccc(OC)c(OC)c3)n2)c1	-	-	-	-	.
COc1cccc(CNC(=O)c2ccc3nnc(-c4cc[nH]c4)n3c2)c1	-	-	-	-	.
COc1cccc(Nc2ncc(-c3ccccc3)c3c2OCC3)c1	-	-	-	?	.
C=CCN(CC=C)Cc1nnc2cc(-c3nc(-c4ccccc4)no3)ccn12	-	-	-	-	.
CCS(=O)(=O)N1CC(=O)N(c2ccc(Cl)cc2)C(C)(C(=O)NC2CCCCCC2)C1 (stereo unspecified)	-34	-	-	.	-
COc1ccc(-c2nc(C)nc3c2CCN(C(=O)c2ccc(C(F)(F)F)cc2)CC3)cc1	-	-	-	?	.
CCc1ccc(NC(=O)CN(c2ccc(OC)cc2)S(=O)(=O)c2c(C)[nH]c(=O)[nH]c2=O)cc1	-31	-	-	.	-
O=C(Cc1ccccc1)Nc1sc2c(c1C(=O)Nc1cccc(Cl)c1)CCCCC2	-29	-	-	.	-
C#C[C@]1(O)CC[C@H]2[C@H]3CCc4cc(OC)ccc4[C@H]3CC[C@@]21C	.	-	-	-	.
Brc1c(Br)c(Br)c2n[nH]nc2c1Br	.	-	-	-	0.731µM
O=C(c1cccc(Cl)c1)N(Cc1cccc(F)c1)C1CCS(=O)(=O)C1 (stereo unspecified)	-37	-	-	.	-
Cn1ncc2c(C(=O)NCc3cccc(Cl)c3)cc(C(C)(C)C)nc21	-	-	-	-	.
O=C1NC2(CCN(Cc3ccsc3)CC2)COc2ccccc21	-	-	-	-	.
O=C(CCc1ccc(O)cc1)c1c(O)cc(O)cc1O	.	-	-	6.9µM!	5.2µM
CCCCOc1ccc(S(=O)(=O)n2nc(C)c(S(=O)(=O)N3CCC(C)CC3)c2C)cc1	-26.0	-	-	.	-
C=Cc1cc(O)cc2nc(-c3ccc(O)c(F)c3)oc12	-28	.	-	-	?
O=C(C1CCCN1C(=O)C1CC1)N1CCC(c2nc3ccncc3[nH]2)C1 (stereo unspecified)	-27	-	-	-	-
O=C(NCc1ccc(F)cc1)c1cc(-c2ccc(Cl)cc2Cl)c2nncn2n1	-	?	-[12.5 µM]	-	.
CN(Cc1ccno1)Cc1cn(C)nc1-c1ccc(C2CCCCC2)cc1	-	-	-	-	.
SMILES	IP6K1 inhibitor	SNCA expr inhib	HEK293 viab	GPT2 inh	IP6K1 inh cnf
COCCN(C)C[C@@H]1CN(C(=O)c2c(-c3ccccc3)ccnc2C)C[C@@H]1CO	-	-	-	-	.
Cc1ccc(CSc2oc(-c3ccco3)nc2S(=O)(=O)c2ccc(Br)cc2)cc1	-32	-	?	.	-
COc1cccc(-c2nc3cc(SC)ccc3cc2CN(C)Cc2ccno2)c1	-33	-	-	-[11.5 µM]	-
COc1ccc(-c2nnc([C@H]3CCN(C(=O)c4ccccc4)C3)o2)cc1	-	-	?	-	.
CNC(=O)c1ccccc1Nc1cc(Nc2ccc(N3CCOCC3)cc2OC)ncc1C(F)(F)F	-53	.	-	22µM	?
Cc1ccsc1CN1CCCC12Cc1ccccc1CNC2=O (stereo unspecified)	-	-	-	-	.

Screening results deposited in PubChem BioAssay by National Center for Advancing Translational Sciences (NCATS).
